Our source for the remaining activity values is PubChem BioAssay AID602143 (Vanderbilt Specialized Chemistry Center, 2011).

The structures appear in SMILES notation. Where “and” joins values, the source holds several entries; their conditions need not be identical. Equal entries are not always repeated. A structure can be active in one record and inactive in another. Calls of active or inactive are those of the source. No stated cut-off is given here; in the data, active means remaining activity below about 50%; inactive means the rest.

This assay concerns the target Phospholipase D2 (Homo sapiens) (UniProt O14939). Briefly: PLD2 inhibitors in cells, cell-based, HEK293, single concentration (AID 602143).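 Further: tested at 200 nM.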 The note with it: HEK293 cellular PLD2 activity, percent of control; stronger effect = lower value.

Chain of Phospholipase D2 (Homo sapiens) (O14939 whole entry, looked up): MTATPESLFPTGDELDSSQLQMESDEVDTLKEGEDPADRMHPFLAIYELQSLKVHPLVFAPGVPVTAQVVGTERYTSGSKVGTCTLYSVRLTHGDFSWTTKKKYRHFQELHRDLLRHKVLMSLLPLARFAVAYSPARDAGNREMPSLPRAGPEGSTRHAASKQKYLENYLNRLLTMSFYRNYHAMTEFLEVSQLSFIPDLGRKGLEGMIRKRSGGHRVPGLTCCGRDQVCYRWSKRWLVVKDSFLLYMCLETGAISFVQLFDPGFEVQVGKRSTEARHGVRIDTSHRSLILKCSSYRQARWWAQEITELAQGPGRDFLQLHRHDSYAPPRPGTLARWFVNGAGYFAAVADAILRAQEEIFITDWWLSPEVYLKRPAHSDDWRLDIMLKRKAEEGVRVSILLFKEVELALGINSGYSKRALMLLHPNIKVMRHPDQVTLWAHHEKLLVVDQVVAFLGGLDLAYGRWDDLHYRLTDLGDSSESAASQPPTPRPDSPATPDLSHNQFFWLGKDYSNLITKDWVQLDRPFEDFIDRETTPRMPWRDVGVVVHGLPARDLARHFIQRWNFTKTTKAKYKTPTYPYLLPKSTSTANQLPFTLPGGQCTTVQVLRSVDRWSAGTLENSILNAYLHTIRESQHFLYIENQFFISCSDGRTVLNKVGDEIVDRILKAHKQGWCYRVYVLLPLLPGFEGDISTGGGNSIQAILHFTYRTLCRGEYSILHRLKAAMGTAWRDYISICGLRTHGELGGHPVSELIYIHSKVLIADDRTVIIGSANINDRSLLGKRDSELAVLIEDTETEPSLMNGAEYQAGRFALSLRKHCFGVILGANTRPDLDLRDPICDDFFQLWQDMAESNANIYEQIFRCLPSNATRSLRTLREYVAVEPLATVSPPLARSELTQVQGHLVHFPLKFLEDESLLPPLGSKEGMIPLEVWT
Chain of Phospholipase D2 (Homo sapiens) (O14939 whole entry, looked up): as above

In the case of `O=C(NCCN1CCC2(CC1)C(=O)N(Cc1ccccc1)c1ccccc12)c1ccc2ccccc2c1`, the remaining activity is 70.6% (inactive).
Take `C[C@@H](CN1CCC2(CC1)C(=O)NCN2c1ccc(F)c(F)c1)NC(=O)c1cnc2ccccc2c1`: the remaining activity is 7.28% (active).
Regarding `O=C(NCCN1CCC2(CC1)C(=O)NCN2c1ccccc1)c1ncc[nH]1`, the remaining activity was 113% (inactive).
Turning to `C[C@H](CN1CCC2(CC1)C(=O)NCN2c1ccccc1)NC(=O)c1cc2cc(F)ccc2[nH]1`, the remaining activity was 0% (active).
Regarding `COc1cc(C(=O)NCCN2CCC3(CC2)C(=O)NCN3c2ccccc2)ccc1N`, the remaining activity was 38.8% (active).
For the molecule `O=C(NCCN1CCC2(CC1)C(=O)NCN2c1ccc(F)cc1)c1cc2ccccc2[nH]1`, the remaining activity is 8.73% (active).
To `O=C(NCCN1CCC2(CC1)C(=O)NCN2c1cccc(F)c1)c1cccc(F)c1` belongs 63.4% (inactive); to `CC(C)[C@@H](CN1CCC2(CC1)C(=O)NCN2c1ccccc1)NC(=O)c1cnc2ccccc2c1`, 59.3% (inactive); to `O=C(c1cnc2ccccc2c1)N1CCCC1CN1CCC(n2c(=O)[nH]c3ccccc32)CC1` (stereo not given), 54.2% (inactive).
For `O=C(CCc1ccc(F)cc1)NCCN1CCC2(CC1)C(=O)NCN2c1ccccc1`, the remaining activity was 102% (inactive).
In the case of `O=C(NCCN1CCC2(CC1)C(=O)NCN2c1ccccc1)c1cc2ccccc2s1`, the remaining activity is 10.3% (active).
As for `C[C@H](CN1CCC2(CC1)C(=O)NCN2c1ccccc1)NC(=O)c1ccc(F)cc1`, the remaining activity was 81.7% (inactive).
As to `O=C1NCN(c2ccccc2)C12CCN(CCN1CCCC1)CC2`, the remaining activity is 84.9% (inactive).
With `CCCCCC(=O)N(CCN1CCC2(CC1)C(=O)NCN2c1cccc(F)c1)C(=O)CCCCC`, the remaining activity was 73.1% (inactive).
Take `O=C(NCCN1CCC2(CC1)C(=O)NCN2c1ccccc1)c1cccnn1`: the remaining activity is 88.2% (inactive).
Under `O=C(NCCN1CCC2(CC1)C(=O)NCN2c1ccc(F)c(F)c1)c1cc2cc(F)ccc2[nH]1` stands 10.4% (active); under `O=C(NCCN1CCC2(CC1)C(=O)NCN2c1ccccc1)c1cc(Br)c(Br)o1`, 77.1% (inactive).
Regarding `O=C(NCCN1CCC2(CC1)C(=O)NCN2c1ccc(F)c(F)c1)c1ccc(Cl)cc1`, the remaining activity is 55.3% (inactive).
In the case of `CC1(C)C(C(=O)NCCN2CCC3(CC2)C(=O)NCN3c2ccccc2)C1(C)C`, the remaining activity was 122% (inactive).
To `O=C(NCCN1CCC2(CC1)C(=O)NCN2c1cccc(F)c1)c1c(F)cccc1F` belongs 88% (inactive); to `O=C(NCCN1CCC2(CC1)C(=O)NCN2c1cccc(Cl)c1)c1cc2cc(F)ccc2[nH]1`, 40.2% (active); to `O=C(NCCN1CCC2(CC1)C(=O)NCN2c1ccc(Br)cc1)c1cnc2ccccc2c1`, 48.6% (active).
For the molecule `O=C(NCCCN1CCC2(CC1)C(=O)NCN2c1ccccc1)c1cnc2ccccc2c1`, the remaining activity is 96.4% (inactive).
On to `O=C(NCCN1CCC2(CC1)C(=O)NCN2c1ccccc1)c1ncccc1F`, for which the remaining activity is 82.2% (inactive).
Under `CC(C)[C@@H](CN1CCC2(CC1)C(=O)NCN2c1ccccc1)NC(=O)c1cc2cc(F)ccc2[nH]1` stands 57.1% (inactive).
Turning to `O=C(NCCN1CCC2(CC1)C(=O)NCN2c1ccccc1)c1cnc2ccccc2n1`, the remaining activity was 101% (inactive).
Take `O=C(NCCN1CCC2(CC1)C(=O)NCN2c1ccccc1)c1ncc(F)cc1F`: the remaining activity is 52.8% (inactive).
As to `O=C(CCN1CCC2(CC1)C(=O)NCN2c1ccccc1)Nc1ccc(Cl)cc1`, the remaining activity was 183% (inactive).
With `C[C@@H](CN1CCC2(CC1)C(=O)NCN2c1ccc(F)c(F)c1)NC(=O)c1ccc2ccccc2c1`, the remaining activity was 51.2% (inactive).
To `C[C@@H](CN1CCC2(CC1)C(=O)NCN2c1ccccc1)NC(=O)c1ccc(F)c(F)c1` belongs 54.7% (inactive); to `O=C(c1ccc2ccccc2c1)N1CC(N2CCC3(CC2)C(=O)NCN3c2ccccc2)C1`, 72.6% (inactive).
Take `O=C(CCCl)NCCN1CCC2(CC1)C(=O)NCN2c1cccc(F)c1`: the remaining activity is 87.1% (inactive).
Regarding `O=C(c1ccc2ccccc2c1)N1CCCC1CN1CCC(n2c(=O)[nH]c3ccccc32)CC1` (stereo not given), the remaining activity is 49.9% (active) and 63.2% (inactive).
Turning to `O=C1c2ccccc2C(=O)N1CCN1CCC2(CC1)C(=O)NCN2c1ccccc1`, the remaining activity was 86.5% (inactive).
With `CC(C)[C@@H](CN1CCC2(CC1)C(=O)NCN2c1ccccc1)NC(=O)c1ccc(F)cc1`, the remaining activity was 74.9% (inactive).

In general, remaining activity refers to the signal under treatment as a percentage of the control signal.
